Reference: the supplement of paper PMC7393113
± gives the standard deviation of the averaged measurements.

Tested on: iBMDM (immortalised mouse bone-marrow-derived macrophages), LPS-stimulated
Test: mitochondrial superoxide (MitoSOX fluorescence) fold increase over unstimulated control; higher = more LPS-induced mitochondrial ROS (less inhibition)
Conditions: inhibitor concentration: 500 nM, LPS: 100 ng/ml
Outline: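 Immortalised mouse bone-marrow-derived macrophages were seeded in triplicate in black 96-well plates and moved to phenol-red-free 1% FCS/DMEM for 20 h. They were pretreated 30 min with kinase inhibitors (500 nM), loaded with 1 μM MitoSox for 10 min, then given LPS (100 ng/ml). Fluorescence (excitation/emission 510/580 nm, ClarioStar plate reader) was read every 60 min for 4 h. Mitochondrial superoxide is fold induction over untreated control macrophages, averaged over three replicates.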

SMILES | mitochondrial superoxide (time after LPS: 1 h) | mitochondrial superoxide (time after LPS: 2 h) | mitochondrial superoxide (time after LPS: 4 h)
Nc1nc(N)c2nc(-c3cccc(O)c3)cnc2n1 | 1.03 ± 0.016 | 1.04 ± 0.043 | 1.09 ± 0.046
COC(=O)c1ccc2c(C(=Nc3ccc(N(C)C(=O)CN4CCN(C)CC4)cc3)c3ccccc3)c(O)[nH]c2c1 [Nintedanib (BIBF 1120)] | 1.43 ± 0.015 | 1.5 ± 0.056 | 1.72 ± 0.037
CN1CCN(C2CCN(C(=O)Nc3cc(Oc4ccc(NC(=O)C5(C(=O)Nc6ccc(F)cc6)CC5)c(F)c4)ccn3)CC2)CC1 [Golvatinib (E7050)] | 1.04 ± 0.073 | 1.08 ± 0.075 | 1.09 ± 0.071
Cn1cc(-c2ccc3nnc(Sc4ccc5ncccc5c4)n3n2)cn1 | 1.33 ± 0.036 | 1.4 ± 0.04 | 1.525 ± 0.0078
N#CCNC(=O)c1ccc(-c2ccnc(Nc3ccc(N4CCOCC4)cc3)n2)cc1 | 1.05 ± 0.071 | 1.17 ± 0.017 | 1.27 ± 0.13
Nc1cc(C(F)(F)F)c(-c2cc(N3CCOCC3)nc(N3CCOCC3)n2)cn1 [BKM120 (NVP-BKM120, Buparlisib)] | 1.33 ± 0.034 | 1.41 ± 0.024 | 1.53 ± 0.05
COc1ccc(C(=O)Nc2sc3c(c2C(N)=O)CCCC3)cc1OC | 1.42 ± 0.034 | 1.49 ± 0.045 | 1.64 ± 0.03
COc1cc2c(Oc3ccc4[nH]c(C)cc4c3F)ncnc2cc1OCCCN1CCCC1 [Cediranib (AZD2171)] | 1.65 ± 0.088 | 1.65 ± 0.079 | 1.78 ± 0.081
O=C(O)[C@]1(Cc2cccc(Nc3nccs3)n2)CC[C@@H](Oc2cccc(Cl)c2F)CC1 | 1.22 ± 0.027 | 1.39 ± 0.086 | 1.51 ± 0.044
O=S(=O)(NCCNCC=Cc1ccc(Br)cc1)c1cccc2cnccc12 | 1.01 ± 0.063 | 1.15 ± 0.074 | 1.28 ± 0.07
Nc1cccc(-c2cc3c(Oc4cccc(O)c4)ncnc3[nH]2)c1 | 1.06 ± 0.059 | 1.17 ± 0.022 | 1.25 ± 0.03
COc1cc2ncnc(Nc3ccc(F)c(Cl)c3)c2cc1NC(=O)/C=C/CN1CCCCC1 | 1.22 ± 0.031 | 1.48 ± 0.045 | 1.57 ± 0.069
Nc1ccc(C(=O)Nc2cccc(-c3nc(N4CCOCC4)c4oc5ncccc5c4n3)c2)cn1 | 1.15 ± 0.037 | 1.23 ± 0.053 | 1.24 ± 0.028
C[C@]1(O)C[C@@H](c2nc(-c3ccc4ccc(-c5ccccc5)nc4c3)c3c(N)nccn32)C1 [OSI-906 (Linsitinib)] | 1.45 ± 0.18 | 1.51 ± 0.21 | 1.56 ± 0.19
Cc1cnc(Nc2ccc(N3CCN(C)CC3)cc2)nc1Nc1cccc(S(=O)(=O)NC(C)(C)C)c1 | 1.36 ± 0.025 | 1.51 ± 0.04 | 1.65 ± 0.027
CC[C@@H]1C(=O)N(C)c2cnc(Nc3ccc(C(=O)NC4CCN(C)CC4)cc3OC)nc2N1C1CCCC1 | 1.14 ± 0.063 | 1.19 ± 0.038 | 1.39 ± 0.028
COc1ccc(Cl)cc1NC(=O)Nc1cc(C)nc2ccccc12 | 1.42 ± 0.05 | 1.55 ± 0.055 | 1.652 ± 0.011
C=CC(=O)Nc1cccc(Oc2nc(Nc3ccc(N4CCN(C)CC4)cc3)ncc2Cl)c1 | 1.54 ± 0.047 | 1.71 ± 0.056 | 1.8 ± 0.14
CNC(=O)c1c(F)cccc1Nc1nc(Nc2cc3c(cc2OC)CCN3C(=O)CN(C)C)nc2[nH]ccc12 | 1.28 ± 0.057 | 1.47 ± 0.031 | 1.64 ± 0.015
CCc1cncnc1N1CCN(Cc2nc3ccc(C(F)(F)F)cc3[nH]2)CC1 | 1.12 ± 0.073 | 1.23 ± 0.037 | 1.34 ± 0.1
COc1cc(N2CCC(N(C)C)CC2)ccc1Nc1ncc(Cl)c(Nc2ccccc2P(C)(C)=O)n1 | 1.15 ± 0.031 | 1.27 ± 0.11 | 1.33 ± 0.076
COc1cc2c(Oc3ccc(NC(=O)C4(C(=O)Nc5ccc(F)cc5)CC4)cc3F)ccnc2cc1OCCCN1CCOCC1 | 1.25 ± 0.022 | 1.35 ± 0.034 | 1.48 ± 0.03
C[C@@H]1CN(CC(=O)Nc2ccc3c(c2)Cc2cccc(-c4cc(=O)cc(N5CCOCC5)o4)c2S3)C[C@H](C)O1 | 1.2 ± 0.07 | 1.31 ± 0.059 | 1.44 ± 0.015
CN1CCN(c2ccc3nc(-c4c(N)c5c(F)cccc5[nH]c4=O)[nH]c3c2)CC1 [Dovitinib (TKI-258) Dilactic Acid] | 1.28 ± 0.073 | 1.32 ± 0.03 | 1.51 ± 0.041
CO[C@H]1C[C@@H]2CC[C@@H](C)[C@@](O)(O2)C(=O)C(=O)N2CCCC[C@H]2C(=O)O[C@H]([C@H](C)C[C@@H]2CC[C@@H](OP(C)(C)=O)[C@H](OC)C2)CC(=O)[C@H](C)/C=C(\C)[C@@H](O)[C@@H](OC)C(=O)[C@H](C)C[C@H](C)/C=C/C=C/C=C/1C [Ridaforolimus (Deforolimus, MK-8669)] | 1.55 ± 0.087 | 1.592 ± 0.0072 | 1.78 ± 0.04
Cc1cc(O)c2c(c1)C(=O)c1cccc(O)c1C2=O [Chrysophanic Acid] | 1.29 ± 0.11 | 1.36 ± 0.097 | 1.48 ± 0.022
COc1ccc(-c2nc(N3CCOCC3)c3sc(CN(C)c4ncc(C(=O)NO)cn4)cc3n2)cn1 | 1.31 ± 0.095 | 1.52 ± 0.1 | 1.77 ± 0.17
COc1cc2ncnc(Nc3ccc(O)c(Br)c3)c2cc1OC | 1.04 ± 0.047 | 1.04 ± 0.082 | 1.07 ± 0.12
CN1CCN(c2nc(C3=C(c4c[nH]c5ccccc45)C(=O)NC3=O)c3ccccc3n2)CC1 [Sotrastaurin] | 1.41 ± 0.015 | 1.55 ± 0.039 | 1.749 ± 0.012
Oc1cccc(-c2nc(N3CCOCC3)c3oc4ncccc4c3n2)c1 | 1.61 ± 0.025 | 1.62 ± 0.03 | 1.685 ± 0.012
